A number with no mark means an inactive call.
System: Vero E6 infected with SARS-CoV-2
Assay: inhibition of SARS-CoV-2 cytopathic effect; higher = more antiviral protection, active = above 15
Conditions: 48 h

Row | SMILES | inhibition of SARS-CoV-2 cytopathic effect (1 nM) [%] | inhibition of SARS-CoV-2 cytopathic effect (8.33 nM) [%] | inhibition of SARS-CoV-2 cytopathic effect (100 nM) [%] | inhibition of SARS-CoV-2 cytopathic effect (833.33 nM) | inhibition of SARS-CoV-2 cytopathic effect (10000 nM)
1 | CC(C)(C)C(=O)Oc1ccc(S(=O)(=O)Nc2ccccc2C(=O)NCC(=O)O)cc1 [sivelestat] | 1.78 | -0.24 | 0.61 | 1.84% | -1.94%
2 | CC(C)(N)C(=O)N[C@H](COCc1ccccc1)C(=O)N1CCC2(CC1)CN(S(C)(=O)=O)c1ccccc12 [ibutamoren] | 1.85 | 2.84 | 0.93 | 4.99% | 2.99%
3 | CC(C)N1Cc2cc(S(C)(=O)=O)ccc2N(CCN2CC=C(c3c[nH]c4cc(F)ccc34)CC2)S1(=O)=O | -0.02 | 5.05 | 2.58 | 1.15% | 4%
4 | O=C1CCC(N2C(=O)c3ccccc3C2=O)C(=O)N1 (stereo not given) [thalidomide] | 5.17 | -1.38 | -2.47 | -1.68% | -4.45%
5 | COc1cc2c(c(OC)c1OC)-c1c(cc3c(c1OC)OCO3)C[C@H](C)[C@@](C)(O)C2 [schisandrol-B] | 3.78 | 3.17 | 2.65 | 2.33% | 1.68%
6 | COc1ccc(/C=C/C(=O)O)cc1 [trans-4-methoxycinnamic-acid] | 1.02 | -0.31 | -1.64 | -0.87% | -1.56%
7 | Cc1sc2c(c1C)C(c1ccc(Cl)cc1)=N[C@@H](CC(=O)Nc1ccc(O)cc1)c1nnc(C)n1-2 | 1.01 | 0.43 | -1.47 | -3.68% | -9.86%
8 | N=C(N)NC(=O)c1cnccn1 [pyrazinoylguanidine] | 0.04 | -6.78 | -2.28 | -5.59% | -0.5%
9 | O=c1cc(N2CCOCC2)oc2c(-c3cccc4c3sc3ccccc34)cccc12 | 1.01 | -0.44 | 0.05 | 8.27% | 36.8% (active)
10 | CN1CCN(Cc2ccc(-c3cnc4[nH]cc(-c5ccc6[nH]ccc6c5)c4c3)cc2)CC1 | 1.32 | 1.21 | 3.09 | 21.6% (active) | -14.8%
11 | O=c1cc(-c2cccc3c2Sc2ccccc2S3)oc(N2CCOCC2)c1 | 2.07 | -2.3 | -0.67 | 3.55% | -1.33%
12 | Fc1ccc(Cn2c(NC3CCNCC3)nc3ccccc32)cc1 [tecastemizole] | -7.23 | -9.9 | -11.8 | -8.85% | -8.1%
13 | S=C(NCc1ccc2c(c1)OCO2)N1CCN(c2ncnc3c2oc2ccccc23)CC1 [amuvatinib] | 3.11 | -0.46 | 1.46 | 2.33% | -1.9%
14 | COc1cc(-n2c(=S)[nH]c3ccccc3c2=O)c(Cl)cc1Cl [mdivi-1] | 0.74 | 0.3 | -0.2 | -0.45% | -1.37%
15 | [N-]=[N+]=CC(=O)CC[C@H](N)C(=O)O [6-diazo-5-oxo-L-norleucine] | 0.69 | 0.78 | 0.86 | 0.6% | -0.69%
16 | CNC(=O)c1ccc2c(c1)CCO[C@H]2CCN1CCN(c2ccc(C(N)=O)cc2)CC1 | 1.05 | -0.55 | 1.37 | -1.27% | 3.34%
17 | O=C(CCCN1CCN(c2ccccn2)CC1)c1ccc(F)cc1 [azaperone] | 0 | -7.58 | -6.03 | -5.15% | 0.26%
18 | O=S(=O)(O)CCS [mesna] | 2.64 | 4.29 | 1.16 | 5.57% | 0.95%
19 | CCC(=O)O[C@]1(C(=O)COC(C)=O)CC[C@H]2[C@@H]3C[C@H](C)C4=CC(=O)C=C[C@]4(C)[C@H]3[C@@H](O)C[C@@]21C [methylprednisolone-aceponate] | 1.61 | 1 | 0.19 | 3.54% | 2.69%

Row | SMILES | inhibition of SARS-CoV-2 cytopathic effect (1 nM) [%] | inhibition of SARS-CoV-2 cytopathic effect (8.33 nM) [%] | inhibition of SARS-CoV-2 cytopathic effect (100 nM) [%] | inhibition of SARS-CoV-2 cytopathic effect (833.33 nM) | inhibition of SARS-CoV-2 cytopathic effect (10000 nM)
20 | CC(C)(C)NCC(O)COc1ccc(NC(=O)NC2CCCCC2)cc1 (stereo not given) [talinolol] | 0.2 | -2.2 | -0.81 | 0.83% | 0.7%
21 | C/C1=C/C[C@@H](/C(C)=C/c2csc(C)n2)OC(=O)C[C@H](O)C(C)(C)C(=O)[C@H](C)[C@@H](O)[C@@H](C)CCC1 [epothilone-D] | 2.13 | -0.55 | -1.83 | -0.53% | -1.4%
22 | CC(C)(c1ccc(O)cc1)c1ccc(O)cc1 [bisphenol-A] | 3.73 | 8.2 | 2.75 | 1.31% | 4%
23 | NC(=O)c1ncn([C@@H]2O[C@H](CO)[C@@H](O)[C@H]2O)c1O [mizoribine] | -1.24 | -0.82 | 0.9 | 0.29% | -1.77%
24 | CC(=O)OCC(=O)[C@@]1(O)CC[C@H]2[C@@H]3CCC4=CC(=O)C=C[C@]4(C)[C@@]3(Cl)[C@@H](Cl)C[C@@]21C [dichlorisone-acetate] | -1.93 | -2.25 | -3.39 | -2.97% | -2.91%
25 | COc1ccccc1C1(O)CCN(CCCn2c3ccccc3c3ccccc32)CC1 | 0.73 | 1.45 | 2.5 | 1.69% | 42.4% (active)
26 | CCCCCCCCCC(=O)OC1(c2ccc(Cl)cc2)CCN(CCCC(=O)c2ccc(F)cc2)CC1 [haloperidol-decanoate] | 0.13 | 0.37 | -2.1 | -0.9% | -1.91%
27 | O=C(Nc1ccc(C(F)(F)F)cn1)N1CCN(c2ncccc2C(F)(F)F)CC1 | -2.83 | 0.93 | 1.25 | 1.49% | -0.71%
28 | O=C(OC(C(F)(F)F)C(F)(F)F)N1CCN(Cc2cccc(Oc3ccccc3)c2)CC1 | 3.59 | 4.7 | 3.33 | 3.51% | 2.77%
29 | CC[C@@]1([C@H]2O[C@H]([C@H]3O[C@@](O)(CO)[C@H](C)C[C@@H]3C)C[C@H]2C)CC[C@H]([C@@]2(C)CC[C@]3(C[C@H](O)[C@@H](C)[C@@H]([C@H](C)[C@H](OC)[C@@H](C)C(=O)O)O3)O2)O1 | -2.66 | -0.7 | 2.93 | 27.6% (active) | 52.5% (active)
30 | C[C@]12CC[C@H]3[C@@H](CC[C@]4(O)C[C@@H](O)CC[C@]34C=O)[C@@]1(O)CC[C@@H]2C1=CC(=O)OC1 [K-strophanthidin] | 0.01 | 0.18 | -5.59 | -12.1% | -16.9%
31 | C[C@H](Nc1ncnc2[nH]cnc12)c1nc2ccc(F)cc2c(=O)n1-c1ccccc1 [acalisib] | 0.46 | -0.64 | 0.1 | -0.64% | -5.35%
32 | Cc1cc(C)c(CNC(=O)c2cc(-c3ccc(N4CCN(C)CC4)nc3)cc3c2c(C)cn3C(C)C)c(=O)[nH]1 | -3.53 | -2.54 | -3.49 | -2.29% | -3.02%
33 | C[C@H](Oc1ccc(S(C)(=O)=O)cc1C(=O)N1CCN(c2ncc(C(F)(F)F)cc2F)CC1)C(F)(F)F [bitopertin] | 1.07 | 0.78 | 1.93 | 0.34% | -3.97%
34 | COc1ccc(-c2cc(=O)c3c(OC)c(OC)c(OC)c(OC)c3o2)cc1 [tangeritin] | 2.13 | 0.56 | -0.23 | 0.3% | -0.52%
35 | COc1cc(NC(=O)Nc2cccc(CNC(=O)O[C@H]3CCOC3)c2)ccc1-c1cnco1 [merimepodib] | 0.31 | 0.11 | -0.15 | 2.5% | 8.45%
36 | COc1ccccc1Oc1c(NS(=O)(=O)c2ccc(C)cn2)nc(-c2ccncc2)nc1OC | 1.47 | 2.09 | 1.19 | 2.9% | -4.64%
37 | On1ncc(C2CCNCC2)c1-c1cccc(-c2ccccc2)c1 | 0.6 | 1.61 | 1.14 | 0.48% | -2.39%
38 | Nc1ncnc2c1c(-c1ccc(Cl)cc1)nn2-c1cccc(-c2cnnn2Cc2cccc(-c3ccccc3)c2)c1 | -2.81 | -0.01 | -1.05 | -2.27% | -0.83%

Reference: the supplement of paper PMC13380429
